Hits are enriched below; roughly 19% of the tested compounds scored in any of these assays.
RORg inh: blocks mouse ROR gamma transcriptional activity. P51450. Drosophila S2 Gal4-RORgamma UAS-luciferase reporter, 20 h. Potency, µM (series often up to 53.6 µM), inactives show at the highest dose activity change, negative = inhibition, hits mostly inhibitors. actives 5.4% (n = 310,000). AID 2551; note: nearly all actives have a fitted effect of over 60% in size
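Schneider cells (Drosophila), stable Gal4 DBD–ROR gamma + UAS-luc; 1 hr cmpd preincubation; Cu2+ induction 700 uM final; 20 hr ambient; luminescence.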
TDP1 cell noCPT: qHTS for Inhibitors of human tyrosyl-DNA phosphodiesterase 1 (TDP1): qHTS in cells in absence of CPT; DT40 Tdp1-/- hTDP1 cells, no CPT, ATP luminescence, 48 h; Potency, µM (series often up to 46.2 µM), inactives show at the top dose activity change, negative = growth inhibition, hits mostly inhibitors; actives 15% (n = 420,000); AID 686978, 2013; note: nearly all actives have a fitted effect of over 55% in size
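Growth of hTDP1-complemented DT40 Tdp1-knockout cells is measured by ATP luminescence after at least 48 hr compound exposure at 37 °C, with DMSO substituting for the 20 nM CPT used in the parallel screen.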
Gal4-VP16 FLuc: counter-screen for ROR gamma inhibitors: Gal4-VP16 reporter; Drosophila S2 Gal4-VP16 UAS-luciferase, luminescence, 20 h; Potency, µM (top dose mostly 53.6 µM), without a hit: at the top dose activity, negative = inhibition, most hits filed as inhibitors; actives 3.5% (n = 310,000);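 note: Gal4-VP16 expression switched on by copper sulfate through the metallothionein promoter; nearly all actives have a fitted effect of over 50% in size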
DT40 TDP1 CPT: growth inhibition of DT40 Tdp1-/-;hTDP1 cells with camptothecin (screen for TDP1 inhibitors). Potency, µM (doses to about 46.2 µM), inactives show at the highest dose activity change, negative = growth inhibition, actives largely listed as inhibitors. chicken DT40 Tdp1-/-;hTDP1 cells + 20 nM CPT, ATP luminescence, 48 h. actives 12% (n = 420,000); note: nearly all actives have a fitted effect of over 55% in size
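Chicken DT40 Tdp1-/- cells stably complemented with human TDP1 were seeded at 400 cells/well in medium containing 20 nM camptothecin, exposed to pin-transferred compounds, and grown at 37 °C for at least 48 hr. Viability was read as ATP luminescence.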
TDP1 block: blocks human tyrosyl-DNA phosphodiesterase 1; recombinant TDP1, AlphaScreen DNA substrate cleavage; Q9NUW8; AID 485290; actives 0.28% (n = 350,000); Potency, µM (doses to about 130 µM), for inactives: at the highest dose activity change, negative = inhibition, actives largely listed as inhibitors; note: nearly all actives have a fitted effect of over 40% in size
Target sequence (Q9NUW8 whole entry, looked up): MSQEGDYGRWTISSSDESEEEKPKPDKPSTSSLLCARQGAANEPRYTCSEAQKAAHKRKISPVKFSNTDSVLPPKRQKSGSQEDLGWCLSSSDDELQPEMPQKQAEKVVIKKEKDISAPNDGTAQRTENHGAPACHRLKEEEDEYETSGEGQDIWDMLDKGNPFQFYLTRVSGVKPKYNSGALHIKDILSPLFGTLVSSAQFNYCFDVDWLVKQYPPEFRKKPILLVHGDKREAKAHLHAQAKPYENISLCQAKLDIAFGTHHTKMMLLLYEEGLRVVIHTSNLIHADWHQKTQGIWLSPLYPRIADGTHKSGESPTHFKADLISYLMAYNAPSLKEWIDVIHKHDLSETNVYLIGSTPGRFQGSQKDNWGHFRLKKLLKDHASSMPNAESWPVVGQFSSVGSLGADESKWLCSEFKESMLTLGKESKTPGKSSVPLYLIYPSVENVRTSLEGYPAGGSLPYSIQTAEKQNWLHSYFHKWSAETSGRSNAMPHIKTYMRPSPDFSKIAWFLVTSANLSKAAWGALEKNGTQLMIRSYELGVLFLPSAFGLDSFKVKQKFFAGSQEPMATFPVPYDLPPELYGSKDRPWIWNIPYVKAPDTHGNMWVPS
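Recombinant human Tdp1 (E. coli-expressed, 1 nM final) preincubated with compounds 15 min at room temperature, then 5'-biotin/3'-phosphotyrosine-FITC DNA substrate (15 nM final) added for 5 min. AlphaScreen beads (10 ug/ml final) added 10 min; cleavage lowers signal.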
Numbers without * were called inactive; u = inconclusive; x = no result given; [ ] = dose if it differs, or a comment. Calls come from the whole dose curve; as a rule, active = well fitted curve in the direction sought with a large enough effect; inconclusive = small, poorly fitted or top-dose-only effect, or another doubt; inactive = no such curve, though single readings can be large; an effect the other way counts as inactive or inconclusive. % is set by controls: 0 for no effect and ±100 for the full control effect; potency is the fitted concentration of half-maximal effect.

SMILES | RORg inh | TDP1 cell noCPT | Gal4-VP16 FLuc | DT40 TDP1 CPT | TDP1 block
O=C(NCCc1ccccc1)C1CCN(S(=O)(=O)N2CCOCC2)CC1 | 4.8% | 27.3% | 0.7% | -1.1% | 1.2%
COc1ccc(C2/C=C\CN(C(=O)C3CCCC3)[C@H](Cc3ccccc3)C(=O)N2Cc2ccc(F)cc2)cc1 (some centres undefined) | -15.3% | u | 7.4% | 23.1µM* | 1.2%
O=C(NCC1CCCO1)c1cccc(C(=O)NCC2CCCO2)c1 (centres undefined) | -0.1% | u | 2.5% | -1.5% | x
CCOC(=O)C(=O)NNc1ccccc1C | -3.9% | -1.8% | 2.7% | 18.8% | 0.0%
CC(=O)N1CCSc2ccc(S(=O)(=O)NCCc3ccc(Cl)cc3)cc21 | 16.6% | u | u | 16.4µM* | -1.1%
O=C(NCc1ccccc1)C(c1ccc(-c2ccccc2)cc1)N1CCN(c2ccccc2F)CC1 (centres undefined) | x | u | x | 18.4µM* | x
CCOC(=O)C1=CN(CC)S(=O)(=O)NC1c1ccc(F)c(Cl)c1 (centres undefined) | x | -23.1% | x | -1.3% | -0.6%[56.1 µM]
COc1cc(OC)cc(C(=O)OCC(=O)Nc2cccc(S(=O)(=O)NC3=NCCCCC3)c2)c1 | x | 20.6µM* | x | u | 0.3%
CCCCNC(=S)N(CCN(CC)CC)Cc1cc2cc3c(cc2[nH]c1=O)OCCO3 | 5.4% | u | 5.2% | 25.9µM* | x
COc1ccc(-c2[nH]ncc2-c2ccc(Cl)cc2)c(O)c1 | 8.91µM* | u | u | -24.2% | 9.2%
C=C1CC(Cn2cc(Br)c(=O)[nH]c2=O)(c2ccc(-c3ccccc3)cc2)OC1=O (centres undefined) | x | 0.0259µM* | x | 0.0326µM* | x
CCN1C=C(Cc2ccc(F)cc2)C2=C(C1)C(c1ccc(F)cc1)C(C#N)=C(N)O2 (centres undefined) | -18.9% | 16.4µM* | 3.3% | u | 5.6%
CCOc1ccc(-c2csc3ncn(-c4ccc(OC)cc4)c(=O)c23)cc1 | u | 16.4µM* | -12.6% | u | -1.2%
Cc1ccc(-n2c(C)cc(C(=O)COC(=O)c3c(C)noc3C)c2C)cc1 | u | 9.2µM* | u | 9.2µM* | 10.7%
O=S(=O)(Cc1ccccc1)c1nnnn1C1CCCCC1 | 0.7% | x | -2.2% | x | 3.1%
CCOC(=O)c1ccc(-c2ccc3c(=O)c4ccccc4n(C)c3c2)cc1F | 3.3% | u | 1.4% | 14.6µM* | x
O=C(Nc1cccnc1)C1Cc2c(-c3ccco3)ccnc2O1 (centres undefined) | x | u | x | -29.4% | x
CCN1CCN(CCCNC(=O)c2cnn(-c3ccc(C)cc3)c2C2CCN(C(=O)OC(C)(C)C)CC2)CC1 | x | u | x | u | 4.2%
O=C(O)CC1(CC(=O)NCc2ccc(C(F)(F)F)cc2)CCCCC1 | 10.7% | -5.9% | -3.6% | 3.7% | -2.6%
CCC(C)c1ccc(S(=O)(=O)Nc2cccnc2)cc1 (centres undefined) | u | 29.1µM* | u | u | x
C=CCN([C@@H](CC(C)C)C(=O)OC)S(=O)(=O)N(CC=C)[C@@H](CC(C)C)C(=O)OC | x | 17.8µM* | x | u | -7.5%
COc1ccc(CN(Cc2ccco2)c2cnc(S(C)(=O)=O)nc2C(=O)Nc2ccc(C)cc2C)cc1 | x | u | x | u | 3.6%
COc1nnc(-c2ccc(N3CCCCC3)c(NC(=O)c3ccc(Cl)cc3)c2)c2ccccc12 | x | -7.2% | x | -16.5% | 0.0%
COc1cc(CNc2nc(C)c([N+](=O)[O-])c(C)c2C#N)cc(OC)c1OC | u | 18.4µM* | u | 20.6µM* | 0.0%
O=C1N[C@@H](Cc2ccccc2)COC(=O)[C@H](Cc2ccc(F)cc2)CC/C=C/C[C@@H]1CC(=O)N(CCO)Cc1ccccc1 | x | u | x | u | 0.8%
SMILES | RORg inh | TDP1 cell noCPT | Gal4-VP16 FLuc | DT40 TDP1 CPT | TDP1 block
Cc1nc(-c2ccccc2)cc(N2CCCC2)n1 | 12.4% | -15.0% | 4.5% | 0.1% | 0.0%
CCNC(=S)N/N=C(\C)c1ccc2c(c1)OCCO2 | 2.82µM* | u | 7.08µM* | u | 5.1%
O=C(CN(C(=O)Cn1nnc(-c2ccc(F)cc2)n1)c1ccc(F)c(Cl)c1)NCC1CCCO1 (centres undefined) | 21.6% | -17.8% | -1.9% | 8.1% | -3.6%
O=C(CSCc1cccc(Br)c1)N=Nc1c(O)[nH]c2ccccc12 | 0.1% | -25.8% | -16.9% | -10.3% | 9.6%
COc1ccc(-n2nc([N+](=O)[O-])c(=NCc3cccnc3)n2O)cc1 | 15.6%[10 µM] | u | 11.2% | 16.4µM* | 1.1%
CCOc1ccc(NC(=O)C2CC3CCC2C3)cc1 (centres undefined) | x | -15.3% | x | 16.1% | x
CCOC1CCCc2oc(-c3ccc(OC)cc3)c(C#CCCO)c21 (centres undefined) | x | 16.4µM* | x | u | x
CC(=C\c1ccccc1)/C=C1/SC(=S)N(CCCC(=O)O)C1=O | u | 1.4% | 0.631µM* | 20.8% | x
O=S(=O)(c1ccc(-c2csc(=Nc3ccc(F)cc3)n2CCCCCCO)cc1)N1CCCC1 | x | 2.59µM* | x | 2.91µM* | 9.7%
COc1ccc2cc(C)c3nnc(SCc4cccnc4)n3c2c1 | -4.8% | -18.2% | -1.7% | -1.6% | 3.6%
COC1=C(Nc2ccccc2OC)C(=O)c2ccccc2C1=O | -12.1% | u | -0.2% | -4.1% | x
CCCn1c(SCC(=O)Nc2ccccc2-c2ccccc2)nnc1-c1ccoc1C | 39.5% | 10.3µM* | -1.2% | 16.4µM* | 7.7%
CC(=O)N(Cc1cccnc1)c1nc2cc(C)cc(C)c2s1 | x | u | x | u | 5.2%
Cc1ccc(NC(=O)c2ccc3c(c2)OCCO3)cc1S(=O)(=O)Nc1cccc(Cl)c1 | 26.1% | 20.6µM* | u | 16.4µM* | 5.4%
COc1ccc(CCNC(=O)c2cnn3c2NC(=C2CC2)C=C3C(F)F)cc1OC | x | 12.6µM* | x | 11.2µM* | x
COc1ccc(Cn2c(CCC(=O)Nc3ccccc3)nc3cccnc32)cc1 | 19.3% | -22.1% | -1.5% | 3.3% | 0.0%
O=C(O)c1cc(-c2cccs2)nc2ccc(Br)cc12 | 9.1% | x | -4.0% | x | x
NNC(=O)c1cc(C23CC4CC(CC(C4)C2)C3)nc2ccccc12 | u | -9.6% | u | 5.5% | x
Cc1ccc(CSc2nnc(-c3ccco3)n2N)cc1 | 41.7% | -6.0% | 13.4% | 4.0% | 4.8%
COc1ccccc1CNC(=O)COc1ccc([N+](=O)[O-])cc1 | 15.7% | u | -6.9% | -0.4% | 8.2%
Cc1ccc2c(ccc[n+]2CC(=O)c2ccccc2)c1 | 5.5% | -29.2% | -8.9% | u | 2.3%
